Data: PubChem BioAssay (NCATS)
Records with an inconclusive call do not appear. Calls of active or inactive are those of the source. Calls come from the whole dose curve; as a rule, active = well fitted inhibition curve with a large enough effect; inconclusive = small, poorly fitted or top-dose-only effect; inactive = flat fitted curve, though single readings scatter.

What was measured:
Assay in all cases: qHTS profiling for inhibitors of Plasmodium falciparum proliferation (AID 504749); note: nearly all actives have a fitted effect of over 60% in size
Settings in all cases: P. falciparum in erythrocytes, SYBR Green DNA, 72 h; series mostly up to 28.7 µM
[1] = system: CP335
Summary of the method: (§1)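 Each compound contacts P. falciparum-infected red blood cells for 72 h at 37 C; lysis buffer (Tris, EDTA, saponin, Triton X, SYBR Green I) is added and fluorescence measured next morning; values normalized to controls.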

[2] = system: DFO2036
Summary of the method: as §1

[3] = system: DIV14
Summary of the method: as §1

[4] = system: DIV17
Summary of the method: as §1

[5] = system: DIV30
Summary of the method: as §1

[6] = system: Dd2
Summary of the method: as §1

[7] = system: ECU
Summary of the method: as §1

[8] = system: FAB9
Summary of the method: as §1

[9] = system: GB4
Summary of the method: as §1

[10] = system: HB3
Summary of the method: as §1

[11] = system: ICS
Summary of the method: as §1

[12] = system: JCK
Summary of the method: as §1

[13] = system: N140
Summary of the method: as §1

[14] = system: P93_24
Summary of the method: as §1

[15] = system: P94_40
Summary of the method: as §1

[16] = system: PAD
Summary of the method: as §1

[17] = system: PC15
Summary of the method: as §1

[18] = system: PC26
Summary of the method: as §1

[19] = system: PC49
Summary of the method: as §1

[20] = system: SC27B
Summary of the method: as §1

Measured: Potency
Potency is the fitted concentration of half-maximal effect.

N[C@@H](Cc1cc(I)c(Oc2cc(I)c(O)c(I)c2)c(I)c1)C(=O)O
inactive: all assays above

Cc1cccc(C)c1OCC(=O)N[C@@H](Cc1ccccc1)[C@@H](O)C[C@H](Cc1ccccc1)NC(=O)[C@H](C(C)C)N1CCCNC1=O
active: [1] 4780 nM | [2] 3980 nM | [3] 1900 nM | [4] 1900 nM | [5] 1900 nM | [6] 10000 nM | [7] 1000 nM | [8] 11200 nM | [9] 3790 nM | [10] 7940 nM | [11] 891 nM | [12] 7940 nM | [13] 708 nM | [14] 1120 nM | [15] 2510 nM | [16] 891 nM | [17] 3980 nM | [18] 1900 nM | [19] 2000 nM | [20] 1120 nM

C[C@]12CCC(=O)C=C1CC[C@@H]1[C@H]2[C@@H](O)C[C@@]2(C)[C@H]1CC[C@]2(O)C(=O)CO
inactive: all assays above

Nc1cc(C(Cl)=C(Cl)Cl)c(S(N)(=O)=O)cc1S(N)(=O)=O
inactive: all assays above

O=C(O)c1cccnc1Nc1cccc(C(F)(F)F)c1
inactive: all assays above

CCC1=C(C)CN(C(=O)NCCc2ccc(S(=O)(=O)NC(=O)NC3CCC(C)CC3)cc2)C1=O (stereo not given)
inactive: all assays above

O=C(O)c1cccc(-c2noc(-c3ccccc3F)n2)c1
inactive: all assays above

CN1C(C(=O)Nc2ccccn2)=C(O)c2sccc2S1(=O)=O
inactive: all assays above

CC(C)[C@H](N)C(=O)OCCOCn1cnc2c(=O)[nH]c(N)nc21
inactive: all assays above

CCOc1cc(CC(=O)N[C@@H](CC(C)C)c2ccccc2N2CCCCC2)ccc1C(=O)O
inactive: all assays above

Cc1ccc(C)c(OCCCC(C)(C)C(=O)O)c1
inactive: all assays above

N=C(N=C(N)N)N1CCOCC1
inactive: all assays above

O=C(CS(=O)Cc1ccco1)NCC=CCOc1cc(CN2CCCCC2)ccn1 (stereo not given)
inactive: all assays above

Nc1ccc(S(N)(=O)=O)cc1
inactive: all assays above

O=C(NC(Cc1cc(=O)[nH]c2ccccc12)C(=O)O)c1ccc(Cl)cc1 (stereo not given)
inactive: all assays above

O=P(O)(O)C(O)(Cn1ccnc1)P(=O)(O)O
inactive: all assays above

CCCCc1ccc2nc(NC(=O)OC)[nH]c2c1
inactive: all assays above

CC(S)C(=O)NCC(=O)O (stereo not given)
inactive: all assays above

CNC[C@@H](O)[C@@H](O)[C@H](O)[C@H](O)CO
inactive: all assays above

CCCOc1ccc2nc(NC(=O)OC)[nH]c2c1
inactive: all assays above

C[C@H](Cn1cnc2c(N)ncnc21)OCP(=O)(O)O
inactive: all assays above

Cn1c(NCCN(CCO)CCCc2ccc([N+](=O)[O-])cc2)cc(=O)n(C)c1=O
inactive: all assays above

CN(C)CCc1c[nH]c2ccc(Cn3cncn3)cc12
inactive: all assays above

O=C(NCCO[N+](=O)[O-])c1cccnc1
inactive: all assays above

CC1(C)NC(=O)N(c2ccc([N+](=O)[O-])c(C(F)(F)F)c2)C1=O
inactive: all assays above

Cc1cc2cc3c(C)cc(=O)oc3c(C)c2o1
inactive: all assays above
